About 83,000 compounds went through this panel and 20% of them were active in at least one assay; those are over-represented in the sample as a whole.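 Method: cells in 96-well plates; compound added at one concentration; 48 h incubation; percent growth measured; values under 10 scored active.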 Values without a mark were called inactive. Active and inactive are the calls of the source.
Legend:
Test in all cases: NCI-60 one-dose screen, 48 h (100 = growth as untreated, 0 = no growth, -100 = all killed)
Settings in all cases: 10 µM unless noted
[1] = system: DU-145 prostate
[2] = system: K-562 leukemia
[3] = system: MALME-3M melanoma
[4] = system: MDA-MB-231 breast
[5] = system: RXF 393 renal
[6] = system: SF-268 CNS
[7] = system: SF-295 CNS
[8] = system: SF-539 CNS
[9] = system: UACC-257 melanoma
[10] = system: M14 melanoma

Structure (SMILES) | growth [1] | growth [2] | growth [3] | growth [4] | growth [5] | growth [6] | growth [7] | growth [8] | growth [9] | growth [10]
Cc1cccc(N2CCC(=O)NC2=S)c1 | 116% | 112% | 95.9% | 89.9% | 115% | 99.4% | 103% | 96.7% | 105% | 97.3%
COc1cc(C(=O)n2nc(N3CCOCC3)c3cc(-n4cccc4)ccc32)cc(OC)c1OC | 61.2% | 52.4% | 87.1% | 54.9% | -9.27% (active) | 76.8% | 71.8% | 79.9% | 103% | 52.7%
COc1ccc(CNc2c3ccccc3nc3ccccc23)c(OC)c1 | 49.4% | 13.2% | 67% | 43.6% | 33.4% | 65.7% | 36.3% | 14.6% | 74.6% | 43.8%
O=C1c2ccccc2C(=O)c2c1cc1c(c2[N+](=O)[O-])OCO1 | 17.8% | 10.5% | 85% | 11.3% | -63.5% (active) | 5.31% (active) | 10.6% | 21.3% | 82.3% | 73.5%
COc1ccc(C#Cc2ccc(=O)oc2-c2cc(OC)c(OC)c(OC)c2)cc1O | 58.5% | 16.8% | 38.8% | 59.9% | 57.8% | 69.7% | 23.5% | 47.6% | 53% | 33.9%
C=C(C)[C@@H]1CCC[C@]2(C(=O)N3CCN(C)CC3)CC[C@]3(C)[C@@H](CC[C@@H]4[C@@]5(C)CC/C(=N\NC(=O)c6ccncc6)C(C)(C)[C@@H]5CC[C@]43C)[C@@H]12 | 100% | 17.6% | 74.1% | 66.8% | 99.7% | 84.2% | 104% | 104% | 103% | 74.3%
c1nc2ccc(-c3cc4ccc5[nH]ncc5c4c4c3CCCC4)cc2[nH]1 | 62.5% | 27.8% | 28.8% | 81.6% | 62.6% | 71.1% | 67.9% | 48.7% | 59.1% | 7.72% (active)
CN1CCN(Cc2ccc(NC(=O)c3cncc(C#Cc4cnc5ccc(Cl)nn45)c3)cc2C(F)(F)F)CC1 | 4.06% (active) | 1.96% (active) | -63.1% (active) | -1.94% (active) | -52.8% (active) | -41.6% (active) | 9.72% (active) | -62% (active) | 3.9% (active) | -56.7% (active)
Nc1[nH]c(=S)nc2oc(-c3ccccc3)c(-c3ccccc3)c12 | 106% | 95.2% | 108% | 103% | 93% | 95.9% | 96.1% | 98.6% | 102% | 106%
COc1ccc(/C=C/c2c(C(=O)/C=C/c3ccccc3)c(C)nc3ccccc23)cc1 | 5.61% (active) | 6.28% (active) | 17.8% | 31.3% | -23% (active) | 45.3% | 22.1% | -39.5% (active) | 8.08% (active) | 15.3%
Nc1[nH]n2cc(-c3ccc(F)cc3)nc2c1N=Nc1ccc(S(N)(=O)=O)cc1 | 70.2% | 90.1% | 58.4% | 74.8% | 60.4% | 76.7% | 98.2% | 72.5% | 99.6% | 64.6%
CC1(C)N=C(N)N=C(N)N1c1cccc(CCc2ccccc2)c1 | 37.3% | 23.1% | 79.1% | 68.9% | 78.5% | 32.4% | 41.9% | 23% | 39.3% | 55.4%
CN(CCCNC(=O)Cc1ccc2ccc3cccc4ccc1c2c34)CCCNc1cc(-c2ccc3ccccc3c2)nc2ccccc12 | -90.7% (active) | -82.8% (active) | -57.7% (active) | -75.2% (active) | -24.1% (active) | -77.6% (active) | -36% (active) | -96.1% (active) | -70% (active) | -74.4% (active)
S=c1nc2oc(-c3ccccc3)c(-c3ccccc3)c2c(/N=C\c2ccco2)[nH]1 | 100% | 89.3% | 99.3% | 98.5% | 99.3% | 90.2% | 94.3% | 95.8% | 105% | 103%
Cc1nc2sc(C(=O)Nc3cccc(Br)c3C)c(N)c2cc1C(O)c1ccccc1 (stereo not given) | 6.13% (active) | 6.3% (active) | 56.9% | 3.16% (active) | 37.9% | 16.3% | 20.5% | 1.41% (active) | 52% | 9.77% (active)

— PubChem BioAssay (NCI)
